# According to publication PMC4336329 (PLoS ONE, 2015):
# The campaign covered roughly 310,000 compounds. About 14,000 (4.5%) showed an effect of 50% or more. Effects have a minus sign here. This excerpt belongs to a sample that is enriched for strong results.
# Target: human ether-à-go-go-related gene (hERG) potassium channel (human, UniProt Q12809)
# Experiment: primary screen, population patch clamp on CHO cells stably expressing hERG; higher = less effect of the substance
# 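Note: peak tail current of the secondary pulse compared with the same well before compound.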
# Chain of human ether-à-go-go-related gene (hERG) potassium channel (Q12809 whole entry, looked up): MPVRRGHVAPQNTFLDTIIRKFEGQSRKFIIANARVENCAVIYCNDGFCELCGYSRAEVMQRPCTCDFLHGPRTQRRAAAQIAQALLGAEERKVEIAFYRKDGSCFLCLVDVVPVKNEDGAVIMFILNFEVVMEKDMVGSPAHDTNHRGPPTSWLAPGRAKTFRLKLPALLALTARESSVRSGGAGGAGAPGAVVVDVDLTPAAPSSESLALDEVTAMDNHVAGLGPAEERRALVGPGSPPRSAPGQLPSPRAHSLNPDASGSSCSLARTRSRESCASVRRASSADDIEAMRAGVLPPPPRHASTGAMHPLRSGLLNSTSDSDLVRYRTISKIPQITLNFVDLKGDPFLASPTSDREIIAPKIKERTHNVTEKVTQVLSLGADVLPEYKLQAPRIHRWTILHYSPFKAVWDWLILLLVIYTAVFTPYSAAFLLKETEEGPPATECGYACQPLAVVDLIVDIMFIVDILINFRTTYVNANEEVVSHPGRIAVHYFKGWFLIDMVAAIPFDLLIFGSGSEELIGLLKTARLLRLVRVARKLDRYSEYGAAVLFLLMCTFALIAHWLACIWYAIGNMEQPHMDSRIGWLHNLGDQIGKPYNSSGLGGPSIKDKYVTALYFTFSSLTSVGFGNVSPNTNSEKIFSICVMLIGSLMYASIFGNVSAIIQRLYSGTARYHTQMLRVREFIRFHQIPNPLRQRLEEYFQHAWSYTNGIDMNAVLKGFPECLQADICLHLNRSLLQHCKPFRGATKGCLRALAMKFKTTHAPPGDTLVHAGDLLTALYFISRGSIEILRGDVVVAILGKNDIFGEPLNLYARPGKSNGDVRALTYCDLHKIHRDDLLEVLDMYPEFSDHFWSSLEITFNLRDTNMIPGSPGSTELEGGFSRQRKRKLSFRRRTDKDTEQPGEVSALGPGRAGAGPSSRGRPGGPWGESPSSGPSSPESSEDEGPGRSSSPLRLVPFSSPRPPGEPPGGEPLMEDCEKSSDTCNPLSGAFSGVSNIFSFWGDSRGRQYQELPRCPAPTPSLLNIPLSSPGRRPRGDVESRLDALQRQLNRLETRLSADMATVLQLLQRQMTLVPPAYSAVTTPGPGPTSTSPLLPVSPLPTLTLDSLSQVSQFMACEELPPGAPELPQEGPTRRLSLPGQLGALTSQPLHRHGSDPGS
row,SMILES,"hERG current change (%, negative = inhibition) at 10uM"
1,O=C(c1ccco1)N1CCN(Cc2cc(=O)c(OCc3cccc(Cl)c3)co2)CC1,-74.7%
2,Cc1ccc(CNC(=O)c2cc(-c3ccccc3C)n(CC3CC(c4cccc([N+](=O)[O-])c4)=NO3)n2)cc1 (stereo not drawn),13.6%
3,Cc1ccccc1-c1nc(CN2CCCC(C(=O)NCCCN3CCOCC3)C2)c(C)o1 (stereo not drawn),-7.84%
4,CCOc1ccc(N/C(SC)=C(/C#N)C(N)=O)cc1,4.98%
5,CC(OC(=O)C1CCCC1)C(=O)Nc1ncc(Cl)cc1Cl (stereo not drawn),-2.36%
6,Cc1ccc(SCC(=O)Nc2oc(C)c3c(C)n[nH]c(=O)c23)cc1C,-27.6%
7,Nc1ccc(C2(c3ccc(N)cc3)OC(=O)c3ccccc32)cc1,-6.43%
8,COc1cc2cc(C)nc(Cc3cccc4ccccc34)c2cc1OC,8.53%
9,CC(C)(C)C1CCc2c(C(=O)NNC(=O)/C=C/C(=O)O)csc2C1 (stereo not drawn),10.3%
10,COc1ccc(-c2nnc3n2CCCCC3)cc1,19.9%
11,Cc1ccccc1OCC(=O)N(Cc1nc(-c2ccccc2)no1)C(C)C,-15%
12,N#Cc1ccc(OCC(=O)N(C2CCCCC2)C2CCS(=O)(=O)C2)cc1 (stereo not drawn),-50.1%
13,CC(CN1CCN(c2ccccc2)CC1)c1ccccc1 (stereo not drawn),-25.5%
14,CC1CC(C)CN(C(=O)CSCC(=O)O)C1 (stereo not drawn),1.3%
15,O=C(CSc1nnc(-c2ccc(O)cc2)n1Cc1ccco1)c1cccs1,-14.9%
16,COC(=O)c1cccc(S(=O)(=O)N2CCC(C)CC2)c1,-4.23%
17,COc1ccc(C/C(N)=N/OC(=O)c2cccc([N+](=O)[O-])c2)cc1,-44.2%
18,O=C(NNC(=S)NCc1ccc(Cl)cc1)c1ccc2c(c1)OCO2,6.73%
19,N#CCc1c(C#N)c(N)nc(N2CCCC(CO)C2)c1C#N (stereo not drawn),1.82%

row,SMILES,"hERG current change (%, negative = inhibition) at 10uM"
1,COc1cccc2sc(N(CCN(C)C)C(=O)c3ccc4c(c3)CCCC4)nc12.Cl,-66.7%
2,CCCCN(CC)CCCNC(=O)c1cc2cc3ccc(OC)cc3nc2o1,-64.5%
3,Cc1c(Cl)cccc1N=C1SCCN1C(=O)CN1C(=O)NC2(CCCC2)C1=O,-16.5%
4,O=C(NCCc1ccccc1)c1c(O)c2cccc3c2n(c1=O)CC3,1.79%
5,N#Cc1cc2c(N)c(C(=O)Nc3ccccc3)sc2nc1N,8.83%
6,O=C(NC1CC1)c1cccc(Oc2ccccc2)c1,1.52%
7,CCOC(=O)Cc1cc(=O)n2[nH]c(-c3ccccc3)c(-c3ccccc3)c2n1,-18%
8,CCNc1c2c(nc3ccccc13)CC(C)(C)CC2=O.O=C(O)C(=O)O,-69.9%
9,C=CCn1c(SCC(=O)Nc2ccccc2F)nc2ccccc2c1=O,5.56%
10,CCn1cc(C(=O)NCc2ccc(OC)cc2)c(=O)c2ccc(C)nc21,22.1%
11,Cn1c(=O)c2c(nc(CN3CCN(Cc4ccccc4)CC3)n2Cc2cccc(Cl)c2)n(C)c1=O,-59.2%
12,C=CCNC(=S)N1CCC(C(=O)c2ccc(F)cc2)CC1,-44.4%
13,CCOC(=O)C1(Cc2ccccc2)CCN(Cc2cnc(N3CCOCC3)s2)CC1,-42.4%
14,COCCCNC(=O)CSc1nc2c(sc3ccccc32)c(=O)n1CCCC(=O)NCC1CCCO1 (stereo not drawn),-14.4%
15,COc1ccccc1-c1noc(Cn2cc(S(=O)(=O)N3CCCC3)ccc2=O)n1,-3.72%
16,CCCOc1ccc(C(=O)NNC(=S)NC(=O)c2ccccc2)cc1,23.4%
17,Cc1ccc(S(=O)(=O)NNC(=O)c2ccoc2C)cc1,-70.6%
18,NC(=O)CCCSc1nc2ccccc2[nH]1,13.3%
19,CC(=O)NNC(=O)CN1C(=O)CN=C(c2ccccc2)c2cc(Br)ccc21,13.1%

row,SMILES,"hERG current change (%, negative = inhibition) at 10uM"
1,CCOc1ccc2nc(SCC(=O)NCc3ccccc3)[nH]c2c1,2.63%
2,O=C(CN1CCN(S(=O)(=O)c2ccc(F)cc2)CC1)Nc1ccc(F)cc1F,-60.3%
3,CC(=O)c1cccc(N/C=C\c2nnnn2-c2ccc(F)cc2)c1,0.338%
4,O=C(NC(=S)Nc1ccccc1)c1cc([N+](=O)[O-])ccc1N1CCOCC1,6.13%
5,OC(CNCc1ccco1)Cn1c2ccccc2c2ccccc21 (stereo not drawn),-58.4%
6,COCCCNC(=O)CC(NS(=O)(=O)c1ccc(Cl)cc1)c1ccc(OC)cc1 (stereo not drawn),-0.0404%
7,N#Cc1ccc(S(=O)(=O)N2CCCN(c3nc4ccc(Cl)cc4s3)CC2)cc1,-70.3%
8,Cc1ccc(C(=O)OCC(=O)Nc2cc(S(C)(=O)=O)ccc2Cl)cc1S(=O)(=O)N1CCCCC1,-26.9%
9,Cc1[nH][nH]c(=O)c1C(c1cc([N+](=O)[O-])ccc1O)c1c(C)[nH][nH]c1=O,-62.5%
10,CC(NC(=O)C(=O)NCc1cccs1)c1ccccc1 (stereo not drawn),16.9%
11,Cc1cc(C)nc(NC(N)=NC(C)c2ccccc2)n1 (stereo not drawn),-0.0621%
12,COc1ccccc1N1CCN(C(=O)CCc2ccccc2)CC1,-11.4%
13,O=C(c1ccco1)N1CCN(Cc2cc(=O)c(OCc3ccccc3Cl)co2)CC1,-56.2%
14,CCOC(=O)c1[nH]c2ccc(OC)cc2c1NC(=O)c1nonc1C,6.27%
15,CS(=O)(=O)Nn1cnc2ccccc2c1=O,10.7%
16,COc1ccccc1NC(=O)CSc1nc2ccccc2c(=O)n1CC1CCCO1 (stereo not drawn),2.49%
17,CC1=C(C(=O)OC(C)C)C(c2ccc(Br)s2)NC(=O)N1 (stereo not drawn),-48%
18,COc1cc(C(CCN2CCN(c3ccccc3)CC2)c2c(OC)cc(OC)c3ccc(=O)oc23)cc(OC)c1OC (stereo not drawn),-8.86%
19,O=C(NCCN1C(=O)S/C(=C\c2cccnc2)C1=O)c1ccc([N+](=O)[O-])s1,5.15%
